Assay results from PubChem BioAssay (EPA / NIEHS).
Results filed as inconclusive are left out. Activity calls are given as the source filed them. How the source made its calls, unless noted: active means hit-call score of the fitted dose curve at least 0.9, where 1 is the maximum; inactive means score below 0.9.

Legend:
[1] = ATG_NFI_CIS: Attagene CIS-FACTORIAL HepG2 Assay for human Nuclear Factor I (NFI) (AID 2282989); conditions: HepG2 cis-regulatory reporter, NFI response element transcription; actives raise or lower the signal
Outline: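 Read-out: reporter mRNA via RT-PCR plus capillary electrophoresis with fluorescence detection. Transiently transfected HepG2 (endogenous TF activity on cis promoters), 24 h compound exposure; gain or loss of signal fitted against DMSO.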

[2] = biological target: Myc proto-oncogene protein (Homo sapiens) (UniProt P01106); assay: ATG_Myc_CIS: Attagene CIS-FACTORIAL HepG2 Assay for human Myelocytomatosis (Myc) Proto-Oncogene Transcription Factor (AID 2282990); conditions: HepG2, Attagene cis-reporter transcription factor activity; actives raise or lower the signal
Outline: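 HepG2 cells transiently transfected with multiple cis-promoter-driven reporter transcription units, so endogenous TF activity is read. After 24 h compound exposure, reporter mRNA was quantified by RT-PCR, 6-FAM labelling, HpaI digestion and capillary electrophoresis; bidirectional fit versus DMSO.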

[3] = ATG_NRF2_ARE_CIS: Attagene CIS-FACTORIAL HepG2 Assay for human Nuclear Factor Erythroid 2 Related Factor 2 (NFR2) response to Antioxidant Response Elements (ARE) (AID 2282992); conditions: HepG2 Attagene ARE/NRF2 reporter, transcription factor activity; actives raise or lower the signal;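 on AC50: reporter mRNA level measured by RT-PCR and capillary electrophoresis fluorescence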
Outline: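 Readout: reporter mRNA quantified by RT-PCR plus FAM-labelled primer extension, HpaI digestion and capillary electrophoresis, 24 h after dosing transfected HepG2 cells. Gain or loss of signal is fitted bidirectionally against DMSO baseline.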

[4] = ATG_Oct_MLP_CIS: Attagene CIS-FACTORIAL HepG2 Assay for human Octamer-Binding Transcription Factor (Oct) (AID 2282993); conditions: HepG2 Attagene cis-factorial Oct reporter, mRNA; actives raise or lower the signal
Outline: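 Read-out: reporter mRNA via RT-PCR plus capillary electrophoresis of 6-FAM-labelled fragments. Transiently transfected HepG2, 24 h exposure, endogenous TF activity on cis elements. Gain or loss of signal fitted relative to DMSO.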

[5] = biological target: Cellular tumor antigen p53 (Homo sapiens) (UniProt P04637); assay: ATG_p53_CIS: Attagene CIS-FACTORIAL HepG2 Assay for human p53 Transcription Factor (AID 2282994); conditions: HepG2 p53 cis-element reporter, Attagene mRNA; actives raise or lower the signal
Outline: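 Read-out: reporter mRNA by RT-PCR plus capillary electrophoresis with fluorescence detection. Human HepG2 liver cells carried transfected multi-reporter cis-element constructs, dosed 24 h. Gain or loss of signal fitted bidirectionally against DMSO control.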

[6] = biological target: human Retinoic Acid Receptor beta (RARb), RARB (gene 5915) (UniProt P10826); assay: ATG_RARb_TRANS: Attagene TRANS-FACTORIAL HepG2 Assay for human Retinoic Acid Receptor beta (AID 2283004; active means hit-call score of the fitted dose curve at least 0.9, where 1 is the maximum)
Outline: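 Readout is reporter mRNA induction: RNA reverse-transcribed, PCR-amplified, FAM-labelled, HpaI-cut and resolved by capillary electrophoresis. Transiently transfected HepG2 cells carrying exogenous NR–Gal4 chimeras were dosed for 24 h; activity fitted upward relative to DMSO.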

[7] = biological target: Retinoic acid receptor alpha (Homo sapiens) (UniProt P10276); assay: ATG_RARa_TRANS: Attagene TRANS-FACTORIAL HepG2 Assay for human Retinoic Acid Receptor alpha (RARa) (AID 2283005; active means hit-call score of the fitted dose curve at least 0.9, where 1 is the maximum)
Outline: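 HepG2 cells transiently transfected with multiple reporter units expressing chimeric RARα-GAL4 fusion, with GAL4-UAS-driven reporters. After 24 h compound exposure, reporter mRNA induction quantified by RT-PCR and capillary electrophoresis with fluorescent labeling; gain-of-signal fitted relative to DMSO control.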

[8] = biological target: Nuclear receptor subfamily 1 group I member 2 (Homo sapiens) (UniProt O75469); assay: ATG_PXR_TRANS: Attagene TRANS-FACTORIAL HepG2 Assay for human Pregnane X Receptor (PXR) (AID 2283008; active means hit-call score of the fitted dose curve at least 0.9, where 1 is the maximum)
Outline: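 Trans-factorial format: exogenous NR-Gal4 fusion activity, not endogenous factor, in transfected human HepG2 liver cells. After 24 h dosing, RNA isolated, reverse-transcribed, amplified and resolved by capillary electrophoresis; induction scored versus DMSO.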

[9] = biological target: human Retinoic Acid Receptor gamma (RARg), RARG (gene 5916) (UniProt P13631); assay: ATG_RARg_TRANS: Attagene TRANS-FACTORIAL HepG2 Assay for human Retinoic Acid Receptor gamma (RARg) (AID 2283009; active means hit-call score of the fitted dose curve at least 0.9, where 1 is the maximum)
Outline: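 Readout: reporter transcript levels via RT-PCR, 6-FAM primer-extension labelling, HpaI digestion and capillary electrophoresis. Cells: HepG2 carrying transfected RARg-GAL4 chimera plus UAS reporter set. Dosing 24 h; DMSO negative control.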

[10] = biological target: Peroxisome proliferator-activated receptor gamma (Homo sapiens) (UniProt P37231); assay: ATG_PPARg_TRANS: Attagene TRANS-FACTORIAL HepG2 Assay for human Peroxisome Proliferator-activated Receptor-gamma (PPARg) (AID 2283007; active means hit-call score of the fitted dose curve at least 0.9, where 1 is the maximum)
Outline: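 Human hepatoma HepG2, transient MRTU transfection, 24 h treatment. mRNA reporter signal by RT-PCR plus capillary electrophoresis, fluorescence detection; fitted for increase over DMSO negative control.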

[11] = biological target: human RAR-related Orphan Receptor beta (RORb), RORB (gene 6096) (UniProt Q92753); assay: ATG_RORb_TRANS: Attagene TRANS-FACTORIAL HepG2 Assay for human RAR-related Orphan Receptor beta (RORb) (AID 2283010; active means hit-call score of the fitted dose curve at least 0.9, where 1 is the maximum)
Outline: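 HepG2, transient MRTU transfection (GAL4-UAS reporters, exogenous NR-Gal4 chimeras); 24 h compound exposure; total RNA → RT-PCR → 6-FAM primer extension → HpaI digest → CE fluorescence. Positive direction vs DMSO baseline.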

[12] = biological target: human Peroxisome Proliferator-activated Receptor delta (PPARd), PPARD (gene 5467) (UniProt Q03181); assay: ATG_PPARd_TRANS: Attagene TRANS-FACTORIAL HepG2 Assay for human Peroxisome Proliferator-activated Receptor delta (PPARd) (AID 2283002; active means hit-call score of the fitted dose curve at least 0.9, where 1 is the maximum)
Outline: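 HepG2 cells transiently transfected with multiplexed GAL4-UAS reporter units and exogenous chimeric NR-Gal4 proteins; 24 h compound exposure. Reporter mRNA measured by RT-PCR, 6-FAM labelling, HpaI digestion and capillary electrophoresis; gain of signal versus DMSO.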

[13] = biological target: human Peroxisome Proliferator-activated Receptor alpha (PPARa), PPARA (gene 5465) (UniProt Q07869); assay: ATG_PPARa_TRANS: Attagene TRANS-FACTORIAL HepG2 Assay for human Peroxisome Proliferator-activated Receptor alpha (PPARa) (AID 2283001; active means hit-call score of the fitted dose curve at least 0.9, where 1 is the maximum)
Outline: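 Exposure: 24 h, transiently transfected HepG2 cells. Endpoint: GAL4-UAS reporter mRNA, RT-PCR with capillary electrophoresis fluorescence. Baseline: DMSO; increases fitted.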

[14] = ATG_NF_kB_CIS: Attagene CIS-FACTORIAL HepG2 Assay for human Nuclear Factor Kappa B (NF-kB) (AID 2282991); conditions: HepG2 Attagene cis-factorial NF-kB reporter mRNA; actives raise or lower the signal
Outline: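 Multiplexed cis-reporter assay in transiently transfected HepG2. 24 h treatment; RNA isolated, RT-PCR, labelled fragments resolved by CE. DMSO baseline.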

[15] = BSK_3C_TissueFactor: BioMAP Diversity Plus: 3C Assay for Tissue Factor Biomarker Activity (AID 2282997); conditions: BioMAP 3C HUVEC, tissue factor biomarker readout; actives raise or lower the signal
Outline: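 HUVEC, 3C system, 24 h post-dose; Tissue Factor by ELISA; bidirectional fit vs DMSO baseline.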

[16] = BSK_3C_uPAR: BioMAP Diversity Plus: 3C Assay for Urokinase-type plasminogen activator receptor (uPAR) Biomarker Activity (AID 2282998); conditions: BioMAP 3C HUVEC, uPAR biomarker ELISA; actives raise or lower the signal
Outline: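 HUVEC primary cells; 24 h post-dose; uPAR by ELISA; gain or loss of signal fitted bidirectionally vs DMSO baseline.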

[17] = BSK_3C_VCAM1: BioMAP Diversity Plus: 3C Assay for Vascular cell adhesion molecule 1 (VCAM1) Biomarker Activity (AID 2282999); conditions: BioMAP 3C HUVEC, VCAM1 ELISA, cytokine-stimulated; actives raise or lower the signal
Outline: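 Vascular primary endothelium (human umbilical vein) was exposed to chemicals and assayed 24 h later. VCAM-1 levels came from ELISA, with DMSO serving as baseline for bidirectional fitting.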

[18] = BSK_4H_Eotaxin3: BioMAP Diversity Plus: 4H Assay for Eotaxin 3 Biomarker Activity (AID 2283000); conditions: primary human endothelial cells (HUVEC); actives raise or lower the signal
Outline: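 Readout is Eotaxin-3 (CCL26) level by ELISA in primary human umbilical vein endothelial cells harvested 24 h after chemical exposure; activity fitted in both directions against DMSO control.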

[19] = read-out: Intercellular Adhesion Molecule 1 (ICAM1), ICAM1 (gene 3383); assay: BSK_3C_ICAM1: BioMAP Diversity Plus: 3C Assay for Intercellular Adhesion Molecule 1 (ICAM1) Biomarker Activity (AID 2283003); conditions: primary human endothelial cells (HUVEC); actives raise or lower the signal
Outline: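 ELISA read-out of ICAM-1; HUVEC (primary human), 3C system, 24 h post-dosing; bidirectional fit vs DMSO baseline.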

Measured: AC50

Sequence of human Peroxisome Proliferator-activated Receptor delta (PPARd), PPARD (gene 5467) (Q03181 whole entry, looked up, the tested form may be a part): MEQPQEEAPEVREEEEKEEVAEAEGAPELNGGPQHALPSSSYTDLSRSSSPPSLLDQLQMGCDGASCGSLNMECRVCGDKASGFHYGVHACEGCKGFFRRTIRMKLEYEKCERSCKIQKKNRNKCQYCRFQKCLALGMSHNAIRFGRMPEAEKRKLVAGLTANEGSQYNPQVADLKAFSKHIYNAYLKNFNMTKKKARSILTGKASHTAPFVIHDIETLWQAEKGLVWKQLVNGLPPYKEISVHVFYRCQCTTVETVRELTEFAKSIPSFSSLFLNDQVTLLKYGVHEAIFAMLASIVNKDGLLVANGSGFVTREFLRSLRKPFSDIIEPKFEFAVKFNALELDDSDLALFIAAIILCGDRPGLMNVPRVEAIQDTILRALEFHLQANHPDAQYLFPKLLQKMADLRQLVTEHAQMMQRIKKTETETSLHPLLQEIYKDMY
Sequence of human RAR-related Orphan Receptor beta (RORb), RORB (gene 6096) (Q92753 whole entry, looked up, the tested form may be a part): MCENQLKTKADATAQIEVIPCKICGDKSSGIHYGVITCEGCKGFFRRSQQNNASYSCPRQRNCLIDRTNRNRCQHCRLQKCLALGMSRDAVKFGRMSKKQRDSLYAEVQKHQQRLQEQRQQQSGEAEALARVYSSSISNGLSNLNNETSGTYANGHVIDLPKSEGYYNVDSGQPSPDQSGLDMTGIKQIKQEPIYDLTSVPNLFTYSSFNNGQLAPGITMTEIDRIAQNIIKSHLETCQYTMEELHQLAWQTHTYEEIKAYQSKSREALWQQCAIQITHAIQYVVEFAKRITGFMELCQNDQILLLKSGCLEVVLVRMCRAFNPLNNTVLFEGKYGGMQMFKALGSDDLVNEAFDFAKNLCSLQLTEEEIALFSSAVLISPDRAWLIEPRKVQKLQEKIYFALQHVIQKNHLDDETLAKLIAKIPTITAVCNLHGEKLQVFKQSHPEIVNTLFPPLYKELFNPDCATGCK
Sequence of human Retinoic Acid Receptor beta (RARb), RARB (gene 5915) (P10826 whole entry, looked up, the tested form may be a part): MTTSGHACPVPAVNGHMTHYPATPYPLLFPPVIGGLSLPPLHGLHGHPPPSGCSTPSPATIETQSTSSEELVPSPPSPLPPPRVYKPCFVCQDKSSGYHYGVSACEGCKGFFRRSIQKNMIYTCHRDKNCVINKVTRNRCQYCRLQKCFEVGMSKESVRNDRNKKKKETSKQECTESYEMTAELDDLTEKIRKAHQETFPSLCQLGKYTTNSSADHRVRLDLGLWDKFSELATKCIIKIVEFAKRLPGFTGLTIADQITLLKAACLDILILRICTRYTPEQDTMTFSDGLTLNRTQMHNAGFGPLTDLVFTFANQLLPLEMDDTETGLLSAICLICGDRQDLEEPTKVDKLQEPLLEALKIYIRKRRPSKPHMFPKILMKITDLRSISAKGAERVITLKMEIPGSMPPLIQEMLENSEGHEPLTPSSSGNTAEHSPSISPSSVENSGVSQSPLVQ
Sequence of Nuclear receptor subfamily 1 group I member 2 (Homo sapiens) (O75469 whole entry, looked up, the tested form may be a part): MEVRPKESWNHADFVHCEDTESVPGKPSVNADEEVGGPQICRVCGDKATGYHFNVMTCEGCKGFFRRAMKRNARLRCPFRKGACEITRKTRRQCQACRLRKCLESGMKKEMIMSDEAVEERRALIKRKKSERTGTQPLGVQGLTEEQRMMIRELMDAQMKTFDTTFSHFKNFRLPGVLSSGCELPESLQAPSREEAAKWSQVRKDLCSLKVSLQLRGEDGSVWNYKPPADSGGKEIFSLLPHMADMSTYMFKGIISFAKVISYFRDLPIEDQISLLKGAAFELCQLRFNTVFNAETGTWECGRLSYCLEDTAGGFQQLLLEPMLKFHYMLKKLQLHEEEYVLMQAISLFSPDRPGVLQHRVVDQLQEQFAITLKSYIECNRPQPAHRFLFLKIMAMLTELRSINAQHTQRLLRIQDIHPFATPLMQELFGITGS
Sequence of Myc proto-oncogene protein (Homo sapiens) (P01106 whole entry, looked up): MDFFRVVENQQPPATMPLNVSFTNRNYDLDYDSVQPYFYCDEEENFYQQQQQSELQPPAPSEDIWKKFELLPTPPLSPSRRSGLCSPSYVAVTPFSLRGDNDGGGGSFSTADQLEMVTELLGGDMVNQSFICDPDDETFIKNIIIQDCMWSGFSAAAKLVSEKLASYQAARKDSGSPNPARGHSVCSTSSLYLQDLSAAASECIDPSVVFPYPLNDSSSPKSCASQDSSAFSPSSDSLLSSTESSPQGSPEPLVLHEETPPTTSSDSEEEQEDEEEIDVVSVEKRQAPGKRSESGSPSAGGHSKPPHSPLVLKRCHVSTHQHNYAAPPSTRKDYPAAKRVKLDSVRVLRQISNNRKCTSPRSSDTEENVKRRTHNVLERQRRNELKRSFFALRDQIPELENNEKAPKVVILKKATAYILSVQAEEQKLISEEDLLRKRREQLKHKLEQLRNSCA
Sequence of Cellular tumor antigen p53 (Homo sapiens) (P04637 whole entry, looked up): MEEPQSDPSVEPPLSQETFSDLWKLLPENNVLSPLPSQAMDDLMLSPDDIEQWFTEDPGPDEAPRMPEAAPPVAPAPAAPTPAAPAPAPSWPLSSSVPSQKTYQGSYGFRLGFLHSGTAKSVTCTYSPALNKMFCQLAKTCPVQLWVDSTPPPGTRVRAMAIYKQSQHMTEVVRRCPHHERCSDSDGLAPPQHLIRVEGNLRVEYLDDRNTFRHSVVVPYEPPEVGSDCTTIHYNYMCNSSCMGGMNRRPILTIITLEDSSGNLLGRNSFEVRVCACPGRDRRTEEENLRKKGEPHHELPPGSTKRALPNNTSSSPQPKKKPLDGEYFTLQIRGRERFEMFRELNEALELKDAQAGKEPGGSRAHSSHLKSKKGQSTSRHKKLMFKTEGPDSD
Sequence of Peroxisome proliferator-activated receptor gamma (Homo sapiens) (P37231 whole entry, looked up): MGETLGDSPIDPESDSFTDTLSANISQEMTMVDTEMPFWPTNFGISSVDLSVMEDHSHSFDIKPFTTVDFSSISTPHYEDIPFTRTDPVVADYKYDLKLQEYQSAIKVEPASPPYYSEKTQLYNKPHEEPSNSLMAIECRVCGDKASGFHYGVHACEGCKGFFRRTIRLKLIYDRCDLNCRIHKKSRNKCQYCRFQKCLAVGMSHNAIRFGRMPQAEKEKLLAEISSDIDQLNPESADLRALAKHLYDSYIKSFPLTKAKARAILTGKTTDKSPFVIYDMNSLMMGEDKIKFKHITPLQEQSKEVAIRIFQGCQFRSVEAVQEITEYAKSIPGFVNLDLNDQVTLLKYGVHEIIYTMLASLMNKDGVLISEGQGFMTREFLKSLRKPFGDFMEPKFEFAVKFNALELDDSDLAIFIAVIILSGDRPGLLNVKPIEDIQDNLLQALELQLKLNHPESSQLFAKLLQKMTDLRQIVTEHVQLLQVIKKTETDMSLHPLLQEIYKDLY
Sequence of human Retinoic Acid Receptor gamma (RARg), RARG (gene 5916) (P13631 whole entry, looked up, the tested form may be a part): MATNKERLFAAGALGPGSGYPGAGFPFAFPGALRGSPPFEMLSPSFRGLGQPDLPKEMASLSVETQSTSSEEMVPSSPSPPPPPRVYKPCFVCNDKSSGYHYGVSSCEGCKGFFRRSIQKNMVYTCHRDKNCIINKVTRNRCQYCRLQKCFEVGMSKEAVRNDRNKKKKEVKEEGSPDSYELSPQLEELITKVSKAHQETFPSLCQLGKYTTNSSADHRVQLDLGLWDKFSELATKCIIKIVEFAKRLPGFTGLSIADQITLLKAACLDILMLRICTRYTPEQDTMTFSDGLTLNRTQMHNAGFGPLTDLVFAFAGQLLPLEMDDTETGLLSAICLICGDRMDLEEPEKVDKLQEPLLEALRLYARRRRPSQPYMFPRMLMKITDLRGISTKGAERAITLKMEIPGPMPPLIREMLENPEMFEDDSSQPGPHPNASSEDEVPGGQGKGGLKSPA
Sequence of human Peroxisome Proliferator-activated Receptor alpha (PPARa), PPARA (gene 5465) (Q07869 whole entry, looked up, the tested form may be a part): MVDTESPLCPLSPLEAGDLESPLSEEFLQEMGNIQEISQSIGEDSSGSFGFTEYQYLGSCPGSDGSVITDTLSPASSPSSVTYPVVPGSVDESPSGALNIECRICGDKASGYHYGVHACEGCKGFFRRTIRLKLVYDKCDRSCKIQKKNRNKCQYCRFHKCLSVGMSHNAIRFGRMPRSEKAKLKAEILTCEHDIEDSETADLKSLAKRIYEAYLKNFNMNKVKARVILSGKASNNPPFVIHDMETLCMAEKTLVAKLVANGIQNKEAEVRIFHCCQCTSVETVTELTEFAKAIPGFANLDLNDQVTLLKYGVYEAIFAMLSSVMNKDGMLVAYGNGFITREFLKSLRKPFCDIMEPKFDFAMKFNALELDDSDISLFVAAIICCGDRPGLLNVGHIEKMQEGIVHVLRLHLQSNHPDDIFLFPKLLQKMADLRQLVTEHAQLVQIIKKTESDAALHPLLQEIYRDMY
Sequence of Retinoic acid receptor alpha (Homo sapiens) (P10276 whole entry, looked up, the tested form may be a part): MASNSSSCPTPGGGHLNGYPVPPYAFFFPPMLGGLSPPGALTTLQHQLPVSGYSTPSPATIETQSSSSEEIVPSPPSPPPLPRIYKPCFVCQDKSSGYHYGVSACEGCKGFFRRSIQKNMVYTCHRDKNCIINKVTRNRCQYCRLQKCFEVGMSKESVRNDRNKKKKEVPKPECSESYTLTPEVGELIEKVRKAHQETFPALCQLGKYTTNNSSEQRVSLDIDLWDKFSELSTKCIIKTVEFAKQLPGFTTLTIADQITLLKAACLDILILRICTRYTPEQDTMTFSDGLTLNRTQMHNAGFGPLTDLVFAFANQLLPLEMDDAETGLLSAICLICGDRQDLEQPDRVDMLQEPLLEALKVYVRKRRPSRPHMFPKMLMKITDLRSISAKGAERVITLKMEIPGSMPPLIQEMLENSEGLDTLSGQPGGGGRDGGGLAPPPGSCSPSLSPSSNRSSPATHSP

C=CC(=O)OCCCC
inactive: [1] | [2] | [3] | [4] | [5] | [6] | [7] | [8] | [9]

C=CCN(CC=C)CC=C
inactive: [1] | [2] | [3] | [4] | [6] | [8]

CCCCCC(C)=O
inactive: [1] | [2] | [3] | [4] | [5] | [10] | [8]

CCCC(=O)OCCc1ccccc1
inactive: [1] | [2] | [3] | [4] | [5] | [8] | [11]

CC1(C)O[C@@H]2C[C@H]3[C@@H]4CCC5=CC(=O)C=C[C@]5(C)[C@@]4(F)[C@@H](O)C[C@]3(C)[C@]2(C(=O)CO)O1
inactive: [1] | [2] | [3] | [4] | [5] | [12] | [11]
active: [8] 4.98 µM

COCCOCCOCCO
inactive: [1] | [2] | [3] | [4] | [5] | [13] | [11]

CCCC(=O)C(CC)Sc1ccoc1C (configuration not stated)
inactive: [1] | [2] | [4] | [5]
active: [3] 27.7 µM | [10] 33.6 µM | [8] 9.72 µM

Cc1ccc(C)o1
inactive: [1] | [2] | [3] | [4] | [5] | [12] | [9]

CC(C)OCCO
inactive: [1] | [2] | [3] | [4] | [5] | [6] | [8] | [11]

COc1ccc(OC)c(N=Nc2c(O)ccc3ccccc23)c1
inactive: [2] | [14] | [4] | [5] | [15] | [13] | [12] | [19] | [6] | [10] | [11]
active: [3] 0.493 µM | [16] 12.2 µM | [17] 20 µM | [18] 9.47 µM | [8] 4.23 µM
